Results filed as inconclusive are left out. Active and inactive are the calls of the source. Rule for the calls, unless noted: active = hit-call score of the fitted dose curve at least 0.9, where 1 is the maximum; inactive = score below 0.9.
Assays:
[1] = read-out: Protein phosphatase 2A (PPP2R4), PTPA (gene 5524); test: LTEA_HepaRG_PPP2R4: Life Technologies and Expression Analysis (LTEA) Assay for Protein phosphatase 2A (PPP2R4) using HepaRG (AID 2283522); conditions: mRNA level, 48 h; actives raise or lower the signal
Procedure, shortened: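 Cells were plated, cultured 48 h, switched to serum-free induction medium, then dosed for 48 h (8 points, max 100 uM, 0.5% DMSO). RNA was isolated and PPP2R4 expression measured by TaqMan qRT-PCR.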

[2] = read-out: Phosphatase and tensin (PTEN), PTEN (gene 5728); test: LTEA_HepaRG_PTEN: Life Technologies and Expression Analysis (LTEA) Assay for Phosphatase and tensin (PTEN) using HepaRG (AID 2283523); conditions: mRNA level, 48 h; actives raise or lower the signal
Procedure, shortened: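 Expression of PTEN is quantified in the human liver line HepaRG following two days of dosing (top concentration 100 uM, half-log dilutions, 0.5% DMSO). Values derive from bidirectional curve fitting relative to DMSO controls.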

[3] = read-out: solute carrier (SLC22A1), SLC22A1 (gene 6580); test: LTEA_HepaRG_SLC22A1: Life Technologies and Expression Analysis (LTEA) Assay for solute carrier (SLC22A1) using HepaRG (AID 2283524); conditions: mRNA level, 48 h; actives raise or lower the signal
Procedure, shortened: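 Transcript induction or suppression of SLC22A1 in human HepaRG cultures is scored after 48 h chemical treatment, with DMSO (0.5%) as baseline for bidirectional fitting. Concentrations span eight half-log points topping at 100 uM.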

[4] = read-out: NAD(P)H dehydrogenase [quinone] 1 (NQO1), NQO1 (gene 1728); test: LTEA_HepaRG_NQO1: Life Technologies and Expression Analysis (LTEA) Assay for NAD(P)H dehydrogenase [quinone] 1 (NQO1) using HepaRG (AID 2283526); conditions: mRNA level, 48 h; actives raise or lower the signal
Procedure, shortened: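 Transcript induction or suppression is quantified by qRT-PCR in human HepaRG liver cells dosed for 48 hours. Eight half-log concentrations topping at 100 uM are used, with 0.5% DMSO as vehicle and baseline.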

[5] = read-out: Nuclear factor erythroid 2-related factor 2 (Homo sapiens) (UniProt Q16236); test: LTEA_HepaRG_NFE2L2: Life Technologies and Expression Analysis (LTEA) Assay for Nuclear factor erythroid 2-related factor 2 (NFE2L2) Transcription Factor using HepaRG (AID 2283527); conditions: mRNA level, 48 h; actives raise or lower the signal;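 note: TaqMan qRT-PCR transcript level normalised to ACTB GAPDH and POLR2A housekeeping genes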
Procedure, shortened: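 Human liver HepaRG line treated in duplicate for 48 h with an eight-point series topping at 100 uM. Gene expression of NFE2L2 by qRT-PCR, bidirectionally fitted against the vehicle control.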

[6] = read-out: succinate dehydrogenase complex iron sulfur subunit B (SDHB), SDHB (gene 6390); test: LTEA_HepaRG_SDHB: Life Technologies and Expression Analysis (LTEA) Assay for succinate dehydrogenase complex iron sulfur subunit B (SDHB) using HepaRG (AID 2283528); conditions: mRNA level, 48 h; actives raise or lower the signal
Procedure, shortened: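 Readout is SDHB transcript level by qRT-PCR, normalised to three housekeeping genes and fitted bidirectionally against 0.5% DMSO vehicle. Human HepaRG cells were treated for 48 h at up to 100 uM.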

[7] = read-out: Signal transducer and activator of transcription 3 (Homo sapiens) (UniProt P40763); test: LTEA_HepaRG_STAT3: Life Technologies and Expression Analysis (LTEA) Assay for Signal transducer and activator of transcription (STAT3) using HepaRG (AID 2283529); conditions: mRNA level, 48 h; actives raise or lower the signal
Procedure, shortened: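 In this transcriptional endpoint, HepaRG cultures receive test chemicals at up to 100 uM for 48 h, tested in duplicate. STAT3 mRNA is normalized to ACTB, GAPDH and POLR2A.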

[8] = read-out: solute carrier (SLCO1B1), SLCO1B1 (gene 10599); test: LTEA_HepaRG_SLCO1B1: Life Technologies and Expression Analysis (LTEA) Assay for solute carrier (SLCO1B1) using HepaRG (AID 2283530); conditions: mRNA level, 48 h; actives raise or lower the signal
Procedure, shortened: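 HepaRG, serum-free induction medium, 48 h dosing, 8-pt half-log from 100 uM, 0.5% DMSO vehicle, duplicates. Readout: SLCO1B1 mRNA, qRT-PCR, ACTB/GAPDH/POLR2A normalization; up or down fit vs DMSO.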

[9] = read-out: sulfotransferase 2A1 (SULT2A1), SULT2A1 (gene 6822); test: LTEA_HepaRG_SULT2A1: Life Technologies and Expression Analysis (LTEA) Assay for sulfotransferase 2A1 (SULT2A1) using HepaRG (AID 2283531); conditions: mRNA level, 48 h; actives raise or lower the signal
Procedure, shortened: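 Transcript levels of SULT2A1, quantified by qRT-PCR and normalized to three housekeeping genes, serve as the readout. Human HepaRG cultures receive test chemicals for 48 h at up to 100 uM in half-log steps, with 0.5% DMSO vehicle.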

[10] = read-out: Transforming Growth Factor (TGFA), TGFA (gene 7039); test: LTEA_HepaRG_TGFA: Life Technologies and Expression Analysis (LTEA) Assay for Transforming Growth Factor (TGFA) using HepaRG (AID 2283532); conditions: mRNA level, 48 h; actives raise or lower the signal
Procedure, shortened: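 Gene expression of TGFA was quantified by qRT-PCR after human HepaRG cells were treated for 48 h with test chemicals (eight concentrations, highest 100 uM, 0.5% DMSO). Activity in either direction was fitted relative to DMSO.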

TIMP1, TIMP1 (gene 7076) = test: LTEA_HepaRG_TIMP1: Life Technologies and Expression Analysis (LTEA) Assay for TIMP1 using HepaRG (AID 2283534); conditions: mRNA level, 48 h; actives raise or lower the signal;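 note: TaqMan qRT-PCR signal normalized to ACTB GAPDH and POLR2A housekeeping genes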
Procedure, shortened: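 Readout is TIMP1 mRNA level measured by qRT-PCR and normalized to three housekeeping genes. Human HepaRG cells were treated for 48 h in duplicate at eight concentrations up to 100 uM (0.5% DMSO); gain or loss fitted against DMSO.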

[11] = read-out: Tumor necrosis factor receptor 1 (TNFRSF1A), TNFRSF1A (gene 7132); test: LTEA_HepaRG_TNFRSF1A: Life Technologies and Expression Analysis (LTEA) Assay for Tumor necrosis factor receptor 1 (TNFRSF1A) using HepaRG (AID 2283535); conditions: mRNA level, 48 h; actives raise or lower the signal
Procedure, shortened: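 Read-out is TNFRSF1A transcript level by TaqMan qRT-PCR, normalized to three housekeeping genes, scored as gain or loss of signal versus 0.5% DMSO. Human HepaRG cells received test chemicals for 48 h at up to 100 uM (half-log series).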

[12] = read-out: Thyroid Hormone Responsive (THRSP), THRSP (gene 7069); test: LTEA_HepaRG_THRSP: Life Technologies and Expression Analysis (LTEA) Assay for Thyroid Hormone Responsive (THRSP) using HepaRG (AID 2283536); conditions: mRNA level, 48 h; actives raise or lower the signal
Procedure, shortened: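 Cell model: human HepaRG, approx. 100,000 cells/well, 0.5% DMSO vehicle. Exposure lasts 48 h; phenobarbital 1 mM serves as induction positive control. Gene expression is measured by qRT-PCR against three endogenous control genes.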

[13] = read-out: UDP glucuronosyltransferase (UGT1A1), UGT1A1 (gene 54658); test: LTEA_HepaRG_UGT1A1: Life Technologies and Expression Analysis (LTEA) Assay for UDP glucuronosyltransferase (UGT1A1) using HepaRG (AID 2283538); conditions: mRNA level, 48 h; actives raise or lower the signal
Procedure, shortened: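 Cells are plated, cultured 48 h, switched to serum-free induction medium, then dosed 48 h at eight concentrations (max 100 uM, 0.5% DMSO). RNA is isolated and UGT1A1 expression measured by qRT-PCR; changes versus DMSO are fitted in both directions.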

[14] = read-out: UDP glucuronosyltransferase (UGT1A6), UGT1A6 (gene 54578); test: LTEA_HepaRG_UGT1A6: Life Technologies and Expression Analysis (LTEA) Assay for UDP glucuronosyltransferase (UGT1A6) using HepaRG (AID 2283539); conditions: mRNA level, 48 h; actives raise or lower the signal
Procedure, shortened: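 HepaRG, 48 h post-plating switch to serum-free induction medium; chemical 48 h, 100 uM top, half-log x8, duplicate, 0.5% DMSO. Phenobarbital 1mM induction control. UGT1A6 mRNA by TaqMan qRT-PCR; gain/loss fit vs DMSO.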

[15] = read-out: X-box binding protein 1 (XBP1), XBP1 (gene 7494); test: LTEA_HepaRG_XBP1: Life Technologies and Expression Analysis (LTEA) Assay for X-box binding protein 1 (XBP1) using HepaRG (AID 2283540); conditions: mRNA level, 48 h; actives raise or lower the signal
Procedure, shortened: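 Transcript levels of XBP1, measured by qRT-PCR and normalised to three housekeeping genes, were fitted bidirectionally relative to 0.5% DMSO controls. Human HepaRG cells received eight-point half-log dilutions from 100 uM for 48 h.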

[16] = LTEA_HepaRG_LDH_cytotoxicity: Cytotoxicity Assessment in the Life Technologies and Expression Analysis (LTEA) Assay (AID 2283563; active = hit-call score of the fitted dose curve at least 0.9, where 1 is the maximum)
Procedure, shortened: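 Cells were thawed and plated for 48 h. Medium was then replaced with serum-free induction medium. Chemicals (8 half-log points, maximum 100 uM, 0.5% DMSO) were added in duplicate for 48 h, after which spent medium was assayed for LDH.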

[17] = ATG_XTT_Cytotoxicity: Cytotoxicity Assessment in the Attagene TRANS-FACTORIAL HepG2 Assay (AID 2283584; active = hit-call score of the fitted dose curve at least 0.9, where 1 is the maximum;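 note: cells exposed to compound for 24 h before reading; active means loss of viability signal versus DMSO baseline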)
Procedure, shortened: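 Cells: human HepG2, transiently transfected with MRTU reporter constructs. Exposure 24 h. Readout: XTT, cell number. Baseline/neg ctrl DMSO; loss-of-signal scored.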

[18] = read-out: Cellular tumor antigen p53 (Homo sapiens) (UniProt P04637); test: LTEA_HepaRG_TP53: Life Technologies and Expression Analysis (LTEA) Assay for Tumor Protein P53 (TP53) using HepaRG (AID 2283537); conditions: mRNA level, 48 h; actives raise or lower the signal
Procedure, shortened: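 Read-out is TP53 transcript level by microfluidic qRT-PCR, normalised to three housekeeping genes and fitted bidirectionally against DMSO. Human HepaRG cells received compounds for 48 h, highest concentration 100 uM.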

Measured: AC50

Chain of Signal transducer and activator of transcription 3 (Homo sapiens) (P40763 whole entry, looked up): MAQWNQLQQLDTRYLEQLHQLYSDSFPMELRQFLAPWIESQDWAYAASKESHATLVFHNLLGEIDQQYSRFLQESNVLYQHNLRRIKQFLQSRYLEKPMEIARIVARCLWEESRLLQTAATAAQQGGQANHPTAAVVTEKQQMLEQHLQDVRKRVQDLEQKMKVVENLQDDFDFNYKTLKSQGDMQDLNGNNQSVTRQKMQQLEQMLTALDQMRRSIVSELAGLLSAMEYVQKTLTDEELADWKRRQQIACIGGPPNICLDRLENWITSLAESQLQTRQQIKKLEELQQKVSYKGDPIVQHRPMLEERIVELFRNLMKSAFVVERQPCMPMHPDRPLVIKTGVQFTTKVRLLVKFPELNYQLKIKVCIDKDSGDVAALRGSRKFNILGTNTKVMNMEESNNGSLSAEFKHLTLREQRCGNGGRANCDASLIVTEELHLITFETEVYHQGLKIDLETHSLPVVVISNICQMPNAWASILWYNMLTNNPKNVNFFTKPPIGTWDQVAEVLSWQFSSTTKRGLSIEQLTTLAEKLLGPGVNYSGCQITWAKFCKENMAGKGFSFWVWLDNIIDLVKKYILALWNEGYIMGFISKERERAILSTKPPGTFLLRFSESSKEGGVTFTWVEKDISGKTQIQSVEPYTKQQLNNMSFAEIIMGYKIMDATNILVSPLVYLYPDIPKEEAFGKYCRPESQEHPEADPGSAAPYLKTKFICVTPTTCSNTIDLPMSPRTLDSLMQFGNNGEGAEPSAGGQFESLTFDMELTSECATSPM
Chain of Cellular tumor antigen p53 (Homo sapiens) (P04637 whole entry, looked up): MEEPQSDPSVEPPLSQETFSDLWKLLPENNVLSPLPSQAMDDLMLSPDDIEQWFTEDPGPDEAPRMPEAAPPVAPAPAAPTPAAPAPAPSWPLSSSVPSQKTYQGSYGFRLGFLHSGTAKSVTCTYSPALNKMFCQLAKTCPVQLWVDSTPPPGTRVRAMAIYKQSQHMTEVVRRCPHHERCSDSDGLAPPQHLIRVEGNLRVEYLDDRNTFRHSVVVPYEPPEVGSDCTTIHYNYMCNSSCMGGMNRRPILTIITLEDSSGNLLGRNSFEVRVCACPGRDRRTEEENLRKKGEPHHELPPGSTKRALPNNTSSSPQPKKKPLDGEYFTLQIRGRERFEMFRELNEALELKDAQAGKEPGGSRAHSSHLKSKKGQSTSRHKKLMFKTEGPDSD
Chain of Nuclear factor erythroid 2-related factor 2 (Homo sapiens) (Q16236 whole entry, looked up): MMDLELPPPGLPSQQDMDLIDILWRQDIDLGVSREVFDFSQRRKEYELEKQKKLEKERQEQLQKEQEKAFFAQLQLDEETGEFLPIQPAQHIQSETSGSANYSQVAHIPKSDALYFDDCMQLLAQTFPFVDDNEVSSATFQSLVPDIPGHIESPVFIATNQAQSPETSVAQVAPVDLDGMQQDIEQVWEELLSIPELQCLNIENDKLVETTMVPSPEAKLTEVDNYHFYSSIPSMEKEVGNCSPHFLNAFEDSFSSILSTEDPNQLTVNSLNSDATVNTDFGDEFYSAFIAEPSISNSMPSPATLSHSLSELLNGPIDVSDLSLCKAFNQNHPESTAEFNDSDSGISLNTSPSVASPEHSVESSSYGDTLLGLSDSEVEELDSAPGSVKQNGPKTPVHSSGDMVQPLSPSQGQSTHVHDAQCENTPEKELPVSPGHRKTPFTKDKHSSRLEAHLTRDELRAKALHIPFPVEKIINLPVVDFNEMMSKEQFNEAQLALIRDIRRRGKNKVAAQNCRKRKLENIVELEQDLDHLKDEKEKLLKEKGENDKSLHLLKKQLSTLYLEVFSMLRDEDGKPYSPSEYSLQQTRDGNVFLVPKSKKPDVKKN

Clc1cccc(Cl)c1
inactive: [1] | [2] | [3] | [4] | [5] | [6] | [7] | [8] | [9] | [10] | TIMP1, TIMP1 (gene 7076) | [11] | [12] | [13] | [14] | [15] | [16]

CC(C)(c1ccc(O)c(-c2ccccc2)c1)c1ccc(O)c(-c2ccccc2)c1
active: [17] 22.2 µM

Oc1c(Cl)cc(Cl)cc1Cl
active: [18] 50 µM
inactive: [1] | [2] | [3] | [4] | [6] | [7] | [8] | [9] | [10] | TIMP1, TIMP1 (gene 7076) | [11] | [12] | [13] | [14] | [15]
